Source: PubChem BioAssay (NCI)
Values joined by “and” are separate entries in the source; they are usually repeats but may differ in a detail not shown here. Equal values may be shown once. The panel holds about 83,000 compounds, 20% with a hit somewhere; the sample as a whole holds those more often.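 48-hour exposure, single concentration, 96-well plates; percent growth endpoint where 0 means no net growth. Active: below 10.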 Active and inactive are the calls of the source.

test system: IGROV1 ovarian; assay: NCI-60 one-dose screen, 48 h (100 = growth as untreated, 0 = no growth, -100 = all killed); conditions: 10 µM unless noted

SMILES	growth
OCCCc1ccccc1	82.4% (inactive)
S=c1nn[nH]n1C1CCCCC1	104% (inactive)
CC1=CC(=O)C=CC1=Nc1ccc(N(C)C)cc1	88.5% (inactive) and 49.4% (inactive)
Nc1nc(=S)c2[nH]cnc2[nH]1	27.3% (inactive) and 36.7% (inactive)
O=c1[nH]c(=S)[nH]n1C(=S)n1[nH]c(=S)[nH]c1=O	101% (inactive)
CN(C)C(=N)N=C(N)N	98.7% (inactive) and 128% (inactive)
COc1ccc2nccc(Cl)c2c1	105% (inactive)
COc1ccc(CCn2cnn3c(=O)c4ccccc4nc3c2=O)cc1OC	115% (inactive)
N=C(N=C(N)N)N1CCOCC1	100% (inactive) and 109% (inactive)
N#CC(=S)Nc1ccc(Cl)c(Cl)c1	19.5% (inactive)
O=C1C(=O)c2ccccc2C(O)=C1CC=C(Cl)Cl	42.7% (inactive)
CCOC(=O)C1=C(C)NC(C)=C(C(=O)OCC)C1	100% (inactive) and 112% (inactive)
COc1ccc(CCO)cc1	99.6% (inactive)
COc1ccc(/C=N/Nc2nc3ccccc3s2)cc1	68.5% (inactive)
Nc1ccccc1SC1CC(=O)N(c2ccc(I)cc2)C1=O (stereo unspecified)	85.2% (inactive)
Clc1ccc2c(c1)N(C1CCCN(Cc3ccccc3)C1)c1ccccc1S2 (stereo unspecified)	43.8% (inactive)
COc1ccc([N+](=O)[O-])cc1OC	111% (inactive) and 109% (inactive)
NC(=O)Cc1nc(O)cc(=O)[nH]1	109% (inactive)

SMILES	growth
N=C(N)N1CCc2ccccc2C1	102% (inactive)
Clc1ccc2sc(-c3ccccc3)nc2c1	101% (inactive)
COc1cc2oc3cc(=O)cc4oc(-c5ccccc5)cc(c2c2c1CCC(c1ccccc1)O2)c43 (stereo unspecified)	70.3% (inactive)
CC(C)(C)C1=CC(=O)C(C(C)(C)C)=CC1=O	95.5% (inactive) and 110% (inactive)
Oc1ccc(O)c(-c2ccccc2)c1	47% (inactive)
COc1ccc(CCl)c(C)c1OC	104% (inactive)
CCNC1=CC(=O)c2ncccc2C1=O	63.2% (inactive)
O=C1C=CC(=O)N1Cc1ccco1	69.7% (inactive)
CC(C)=NOC(C)C(=O)O (stereo unspecified)	135% (inactive)
Cc1cc2nc3ccc(=[N+](C)C)cc-3sc2cc1N	-55.6% (active) and 10.3% (inactive)
c1ccc2c[n+](Cc3ccc4ccccc4n3)ccc2c1	80.5% (inactive)
COc1cc([C@@H]2c3cc4c(cc3[C@H](O)[C@H]3COC(=O)[C@@H]23)OCO4)cc(OC)c1OC	-2.37% (active) and -41.6% (active)
NNC(=O)Nc1ccccc1	102% (inactive)
Cc1nc2c(=O)[nH]c(=S)[nH]c2[nH]c1=O	107% (inactive) and 113% (inactive)
Oc1cccnc1CN1CCOCC1	106% (inactive) and 109% (inactive)
O=C1c2ccccc2CN1c1ccccc1	123% (inactive)
COC1C(OC(N)=O)C(O)C(Oc2ccc3c(O)c(NC(=O)c4ccc(O)c(CC=C(C)C)c4)c(=O)oc3c2C)OC1(C)C (stereo unspecified)	137% (inactive) and 129% (inactive)
C/C=C/C(=O)OCCCCCCCCCCCC	111% (inactive)
